Source: article PMC4336329 (PLoS ONE, 2015)
Screen size: about 310,000 compounds; about 14,000 (4.5%) showed an effect of 50% or more. Effects have a minus sign here. The list comes from a sample in which strong results are over-represented; it also holds similar structures and randomly drawn compounds.

biological target: human ether-à-go-go-related gene (hERG) potassium channel (human, UniProt Q12809); test: primary screen, population patch clamp on CHO cells stably expressing hERG; higher = less effect of the substance
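Note: peak tail current of the secondary pulse compared with the same well before compound.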

Chain of human ether-à-go-go-related gene (hERG) potassium channel (Q12809 whole entry, looked up): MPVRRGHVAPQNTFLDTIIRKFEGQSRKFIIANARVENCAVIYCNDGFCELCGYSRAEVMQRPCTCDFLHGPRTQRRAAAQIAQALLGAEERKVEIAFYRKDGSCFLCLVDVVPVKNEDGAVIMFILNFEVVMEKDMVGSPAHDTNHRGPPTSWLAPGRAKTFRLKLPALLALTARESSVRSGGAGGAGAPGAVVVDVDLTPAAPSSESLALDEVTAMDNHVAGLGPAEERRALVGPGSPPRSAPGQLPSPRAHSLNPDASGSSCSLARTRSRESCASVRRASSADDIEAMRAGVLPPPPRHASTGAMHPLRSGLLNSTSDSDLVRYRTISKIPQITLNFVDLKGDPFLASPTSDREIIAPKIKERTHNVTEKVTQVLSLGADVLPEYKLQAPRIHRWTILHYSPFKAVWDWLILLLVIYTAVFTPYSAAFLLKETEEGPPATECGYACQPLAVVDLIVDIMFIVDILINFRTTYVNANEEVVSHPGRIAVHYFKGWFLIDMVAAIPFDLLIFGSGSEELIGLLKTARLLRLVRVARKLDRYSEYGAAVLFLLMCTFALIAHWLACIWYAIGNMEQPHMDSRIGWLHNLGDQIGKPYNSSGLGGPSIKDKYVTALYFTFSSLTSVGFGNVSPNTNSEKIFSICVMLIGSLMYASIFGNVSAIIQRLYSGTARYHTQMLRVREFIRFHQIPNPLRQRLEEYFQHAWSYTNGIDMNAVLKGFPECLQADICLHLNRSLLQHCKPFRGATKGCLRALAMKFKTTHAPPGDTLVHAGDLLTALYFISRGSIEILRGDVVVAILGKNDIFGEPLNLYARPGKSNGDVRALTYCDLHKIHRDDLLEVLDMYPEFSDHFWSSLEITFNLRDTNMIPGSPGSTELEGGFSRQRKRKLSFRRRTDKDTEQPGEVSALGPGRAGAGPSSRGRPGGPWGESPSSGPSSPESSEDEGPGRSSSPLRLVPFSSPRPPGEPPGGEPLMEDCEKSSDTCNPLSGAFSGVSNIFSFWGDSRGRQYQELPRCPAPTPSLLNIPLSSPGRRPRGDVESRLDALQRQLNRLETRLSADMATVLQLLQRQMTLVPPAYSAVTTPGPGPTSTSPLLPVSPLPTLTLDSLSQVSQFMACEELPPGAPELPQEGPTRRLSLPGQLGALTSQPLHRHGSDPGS

SMILES | hERG current change (%, negative = inhibition) at 10uM [%]
O=C1N(Cc2cccnc2)C[C@@H]2C[C@@H](c3ccccc3C(F)(F)F)N3CCC[C@@]123 | -11.2
O=c1c2ccccc2c(-c2ccccc2)nn1-c1ccc(Cl)c(Cl)c1 | 13.3
O=C(CN1CC=C(c2ccccc2)CC1)Nc1cc(Cl)ccc1Cl | -12.8
COc1ccc(OCC(=O)N2CCN(C(C)C)CC2)cc1.O=C(O)C(=O)O | 6.62
CN1CCN(c2ccc(S(=O)(=O)N3CCCCC3)cc2NC(=O)c2ccc3ccccc3c2)CC1 | -40.4
CC1=NN(C(C)C)C(=O)C1 | 8.62
CC(=O)N1CCOc2ccc(S(=O)(=O)N3CCC(C)CC3)cc21 | 6.53
C/C=C/C1=CC(=O)C[C@H](c2ccc(F)cc2)C1 | -34.3
Nc1scc[n+]1Cc1cccc2cccnc12.[Br-] | -12.3
CCC(C)(C)n1c(=O)[nH]c2c(c1=O)CCC2 | 6.59
COc1ccc(-c2cc3nc(C)c(CCC(=O)NC(C)CCc4ccco4)c(C)n3n2)c(OC)c1 (stereo not drawn) | -62
COc1ccc(-c2cc(C(=O)N3CC4(C)CC3CC(C)(C)C4)no2)cc1OC (stereo not drawn) | -20.1
Cc1c(Cl)c([N+](=O)[O-])nn1CCCC(=O)N1CCN(c2ccccc2)CC1 | -58
Cc1ccc(NC(=S)NC2CCCC2)cc1C | 14.8
Cc1cc(OCC(=O)c2ccc(C(F)(F)F)cc2)n2cnnc2n1 | 5.8
Cc1ccc(N2CC(C(=O)Nc3nnc(SCCN4CCOCC4)s3)CC2=O)cc1C (stereo not drawn) | 20.7
O=C(CCCOc1ccccc1)Nc1cccc(C(=O)O)c1 | 12.6
COc1cc(CN(C)CCc2ccccn2)cc(OC)c1OC.O=C(O)C(=O)O | -11.6
Fc1ccc(NC(=S)Nc2cccnc2)c(F)c1F | 20.1
CCCCn1c(CN2CCN(CCO)CC2)nc2ccccc21 | -66
CC(=O)N(C(C)=O)c1nc2nc(C)cc(C)n2n1 | -42.3
CC1(C)CC(=O)C2=C(C1)NC(=O)NC2c1ccccc1Cl (stereo not drawn) | 16.3
O=C(COC(=O)c1cccc(OC(F)F)c1)NC(=O)NC1CCCCC1 | 11.1
O=C(CCCn1c(=S)[nH]c2ccccc2c1=O)N1CCCCC1 | -10.4

SMILES | hERG current change (%, negative = inhibition) at 10uM [%]
Cc1ccc(C(=O)N/C(=C\c2ccco2)C(=O)NCCCN2CCOCC2)cc1C | -12.7
Cc1cc(-c2ccc(C)c(S(=O)(=O)NCc3ccc(Br)cc3)c2)on1 | -31
N#Cc1c(-c2ccccc2)c(-c2ccccc2)nn(CC(=O)NNC(=O)Nc2ccc(Cl)c(Cl)c2)c1=O | -1.35
CCN(CC)CCCn1c2c(c(SCC(=O)Nc3ccc4c(c3)OCCO4)nc1=O)CCC2 | -43.4
Cc1ccc(C(=O)CSc2nc(N)cc(=O)[nH]2)cc1 | 2.68
O=C(NCCCN1CCOCC1)c1ccc(N2CCCC2)c([N+](=O)[O-])c1 | -16.8
CCC(C)NC(=O)CSc1nc2ccccc2c(=O)n1CCCN1CCCCC1 (stereo not drawn) | -13.8
Cc1c(NC(=O)c2cnn3cccnc23)c(=O)n(-c2ccccc2)n1C | 4.45
C=CCNC(=O)/C(C#N)=C/c1c(C)nn(-c2ccccc2)c1Cl | -20
O=C(Cn1ncc(N2CCCC2)c(Cl)c1=O)c1ccc(Cl)cc1 | -21.2
O=C(COc1ccc(Cl)cc1Cl)NCc1ccco1 | 0.837
c1ccc2oc(-c3[nH]ncc3CN3CCSCC3)cc2c1 | -5.92
COP(=O)(OC)C(Nc1ccc([N+](=O)[O-])cc1)c1ccccc1 (stereo not drawn) | -36.1
Cn1nc(-c2ccc(Cl)cc2)c2cc(C(=O)NCCCN3CCCC3)sc21 | -59.5
Cc1cccc2c1-c1sc(C(=O)NCCCN3CCCC(C)C3)cc1CO2 (stereo not drawn) | -77.9
O=C(N/N=C/c1cccc(O)c1)c1ccc(COc2cccc3cccnc23)cc1 | 22.8
CCN(CC)CCn1c2c(c(SCC(=O)Nc3ccc(F)c(F)c3)nc1=O)CCC2 | -70.5
CC(=O)c1cccc(N(C(=O)Cn2nnc3ccccc32)C(C(=O)NCc2ccccc2)c2ccccn2)c1 (stereo not drawn) | -39
Cc1ccc(NC(=O)C(=O)NCCN2CCN(S(C)(=O)=O)CC2)cc1C | 0.0768
CCc1ccc(CN(C)CC(O)COc2cccc3ccccc23)cc1 (stereo not drawn) | -25.2
CCOC(=O)C1CCN(S(=O)(=O)c2cc(C(=O)OC)n(C)c2)CC1 | -8.49
Cc1ccc(-c2noc(CN(C(=O)CCN3C(=O)c4ccccc4C3=O)C(C)C)n2)cc1 | -63.6
CCN(CC)CCNC(=O)C(Oc1ccccc1)Oc1ccccc1 | -65.4
COc1cc(C(=O)NC2CCN(Cc3ccccc3)CC2)cc(Cl)c1OC | -44.3

SMILES | hERG current change (%, negative = inhibition) at 10uM [%]
Cc1nc2ccccc2n1CCc1nc2c3ccccc3nc(SCC(=O)NCc3ccco3)n2n1 | -60
CO/N=C/c1cn(-c2ccc(Cl)cc2)nn1 | -2.53
Cc1ccc(C(=O)N/C(=C\c2ccco2)C(=O)NCCN2CCCCC2)cc1C | -60.1
COC(=O)[C@H](Cc1ccccc1)NC(=O)N1CCN(Cc2ccccc2)CC1 | -58.6
CN(C)c1ccc(Nc2cc(Cl)ncn2)cc1 | 1.65
O=C(CN1CCC(NC(=O)c2ccccc2F)CC1)Nc1ccc2c(c1)OCO2 | -41.7
O=c1c2c3c(sc2n2cnnc2n1CCc1ccccc1)CCCC3 | -20.5
Cc1ccc(NS(=O)(=O)c2ccc(NC(=O)[C@@H]3CCCC[C@@H]3C(=O)O)cc2)c(C)c1 | 18
CCOC(=O)c1cnc2ccc(OCC)cc2c1NCc1cccnc1.Cl | -77.4
Cc1ccc(NC(=O)COc2ccc(S(=O)(=O)N3CCOCC3)cc2)cc1 | 7.98
CSCCC(NC(=O)COc1ccccc1)C(=O)N(C)Cc1cccc(F)c1 (stereo not drawn) | -37.9
COc1ccc(N2C(=O)CC(N3CCCC4CCCCC43)C2=O)cc1 (stereo not drawn) | 1.28
Cn1ccnc1C(O)c1ccc(OCc2ccccc2)cc1 (stereo not drawn) | 4.19
CCCCN(C(=O)c1cccc(S(=O)(=O)N2CCCCC2)c1)C1CCS(=O)(=O)C1 (stereo not drawn) | -52.1
COc1ccc(N2CCN(C3CCCN(C(=O)CSC)C3)CC2)cc1 (stereo not drawn) | 3.1
CC(NC(=O)c1ccco1)c1nc(-c2ccccc2Cl)no1 (stereo not drawn) | 3.9
O=C1NC(=S)NC(=O)C12C(c1ccc(F)cc1)NC(=S)NC2c1ccc(F)cc1 (stereo not drawn) | -4.14
O=C(CN1CCCC1)Nc1ccc(Cl)cc1C(=O)c1ccccc1.O=C(O)C(=O)O | -46.8
O=C(Nc1nnc(-c2ccco2)s1)C1CC1 | -10.2
CCCOc1ccc(NC2=CC(=O)CC(C)(C)C2)cc1 | 1.89
COc1ccc(CNc2cc([N+](=O)[O-])ccc2OC)cc1 | -1.02
CCOC(=O)c1ccc(N2C(=O)CC(C3CCCO3)C2=O)cc1 (stereo not drawn) | -11.2
Nc1c(NCCc2ccccc2)c2ccccc2oc1=O | -11.9
O=C(c1ccccc1)N1CCN(C(=O)c2ccc([N+](=O)[O-])cc2)CC1 | -53.9

SMILES | hERG current change (%, negative = inhibition) at 10uM [%]
Cc1ccc(Cl)cc1NC(=O)CCC(=O)NCc1ccco1 | 7.15
COc1cccc(CNS(=O)(=O)c2ccc3c(c2)CC(C)N3C(=O)C2CC2)c1 (stereo not drawn) | 18.5
COc1ccc(Nc2cc(C)nc3ccc(OC)cc23)cc1 | -52.3
COCCOCC(O)CN1CCN(c2ccccc2)CC1.O=C(O)C(=O)O (stereo not drawn) | -3.37
CCC(=O)c1ccc(N2CCCC2)c(F)c1 | 6.95
COc1cccc(-c2nc(CS(=O)(=O)CC(=O)NCCC(C)C)c(C)o2)c1 | -10.7
O=S(=O)(c1cccc(C(F)(F)F)c1)N1CCC(c2nc3ccccc3[nH]2)CC1 | 0.277
COc1ccc(CCn2nnnc2C(c2ccccc2)N2CCN(C)CC2)cc1OC.Cl (stereo not drawn) | 7.37
N#C/C(=C\c1c[nH]c2ccccc12)c1nnc2n1CCCCC2 | -29.5
O=C(CCCc1ccccc1)Nc1ccnn1C1CCN(Cc2ccccn2)CC1 | -15.2
Cc1cc(=O)[nH]c2nnc(-c3ccc(Br)cc3)n12 | 5.99
CCCS(=O)(=O)N1CCC(C(=O)NCCN2CCC(Cc3ccccc3)CC2)CC1 | -57.6
COc1cccc(NC(=O)[C@H](NC(=O)[C@@H]2Cc3ccccc3CN2)c2ccccc2)c1 | -76.4
O=C(c1ccc(S(=O)(=O)N2CCCCCC2)cc1)N1CCN(Cc2ccccc2)CC1 | -19.5
COc1ccc(NC(=O)[C@@H]2CCCN2C(=O)c2cccs2)cc1S(=O)(=O)N1CCCCC1 | -6.06
CC(C)c1c(C(=O)N/N=C/c2ccc(-c3ccccc3)cc2)nnn1-c1nonc1N | 26.6
C=CCNC(=O)N1CCc2[nH]c3ccc(F)cc3c2C1 | 6.56
Cc1ccc(NC(=O)[C@H](Cc2ccccc2)NC(=O)[C@@H]2Cc3ccccc3CN2)c(C)c1 | -5.23
Cc1ccc(N2C(=O)C(NC(=O)c3c(F)cccc3F)(C(F)(F)F)C3=C2CC(C)(C)CC3=O)cc1 (stereo not drawn) | 9.34
CC(=O)c1sc2nc(-c3ccco3)ccc2c1N | 0.505
O=C(c1cccs1)N(Cc1cccc(F)c1)C1CCS(=O)(=O)C1 (stereo not drawn) | -14.9
